From PubChem BioAssay
This is a sample that favours compounds with a hit; in the whole collection about 5.8% have one here.
12-LOX inh: inhibitors of human 12S-lipoxygenase ALOX12 | Potency, µM (top dose mostly 108 µM), most hits filed as inhibitors | 580,000 compounds, 1.1% hits | AID 1671190 | purified 12hLO, xylenol orange hydroperoxide absorbance | P18054
Target sequence (P18054 whole entry, looked up): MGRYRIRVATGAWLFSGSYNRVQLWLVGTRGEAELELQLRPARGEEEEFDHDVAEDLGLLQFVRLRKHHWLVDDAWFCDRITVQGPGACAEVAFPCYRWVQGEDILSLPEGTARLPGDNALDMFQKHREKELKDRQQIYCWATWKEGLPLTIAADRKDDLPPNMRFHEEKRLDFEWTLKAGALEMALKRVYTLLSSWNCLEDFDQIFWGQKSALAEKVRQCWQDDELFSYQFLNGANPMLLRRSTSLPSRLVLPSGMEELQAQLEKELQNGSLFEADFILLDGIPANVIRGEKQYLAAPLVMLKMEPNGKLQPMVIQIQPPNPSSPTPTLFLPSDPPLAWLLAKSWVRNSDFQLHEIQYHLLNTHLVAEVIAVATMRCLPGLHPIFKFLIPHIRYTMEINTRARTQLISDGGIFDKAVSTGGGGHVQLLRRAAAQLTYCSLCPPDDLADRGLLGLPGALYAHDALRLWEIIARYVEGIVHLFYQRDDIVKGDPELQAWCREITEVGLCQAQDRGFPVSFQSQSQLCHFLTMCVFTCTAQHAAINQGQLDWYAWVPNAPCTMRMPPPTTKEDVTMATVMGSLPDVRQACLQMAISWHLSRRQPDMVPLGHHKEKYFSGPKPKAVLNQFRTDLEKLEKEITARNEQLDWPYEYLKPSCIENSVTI
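Hydroperoxide product was detected by ferrous iron/xylenol orange as the 573 to 405 nm absorbance ratio. Arachidonic acid at 40 uM (final) was turned over for 30 min at room temperature by 150 nM human 12hLO, pH 7.0 Hepes buffer, after 15 min compound preincubation.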
PINK1 modulator: modulators of PINK1 expression | PINK1 immunofluorescence, high-content cytometry, 24 h | Potency, µM (highest dose often 76.6 µM), most hits filed as activators | 410,000 compounds, 0.2% hits; active = well fitted activation curve with a large enough effect; inconclusive = small, poorly fitted or top-dose-only effect; cell line not stated here; also: nearly all actives have a fitted effect of over 65% in size
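Cells are seeded, rested 12 hours, then given compound at five concentrations or DMSO for 24 hours. After fixation, blocking and antibody staining, PINK1 amount and mitochondrial localization are scored; CCCP serves as control.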
KB-3-1 cytotox: kills parental KB-3-1 adenocarcinoma cells; KB-3-1 viability, CellTiter-Glo ATP luminescence, 72 h; Potency, µM (doses to about 46.1 µM), hits mostly cytotoxic; 400,000 compounds, 1.4% hits; also: nearly all actives have a fitted effect of over 60% in size
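KB-3-1 parental drug-naive adenocarcinoma cells in DMEM/10% FBS, incubated 72 h at 37 C with pin-transferred compounds across a concentration series. Viability by CellTiter-Glo luminescence; concentration-response curves fitted after normalization.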
MCF10A rereplic: induces DNA re-replication in MCF 10a normal breast cells; AID 624296; Potency, µM (top dose mostly 46.1 µM), actives largely listed as activators; MCF 10A DNA re-replication, Hoechst nuclear intensity, 48 h; 350,000 compounds, 2.9% hits; also: nearly all actives have a fitted effect of over 50% in size
SW480 rereplic: DNA re-replication induction in SW480 cells | SW480 DNA re-replication, Hoechst DNA content imaging, 48 h | Potency, µM (top dose mostly 46.1 µM), most hits filed as activators | 340,000 compounds, 1.8% hits; also: nearly all actives have a fitted effect of over 55% in size
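Treated cells incubate 48 hr (37 C, 5% CO2), are stained 40 min with Hoechst, and nuclear fluorescence is enumerated; a rise in nuclei with high DNA signal marks re-replication.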
KB-V1 cytotox: KB-V1 MDR subline cytotoxicity; AID 1347076; 400,000 compounds, 3.4% hits; KB-V1 MDR cells viability, CellTiter-Glo, 72 h; Potency, µM (series often up to 46.1 µM), usual class: cytotoxic; also: nearly all actives have a fitted effect of over 60% in size
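KB-V1 MDR subline cells in DMEM (phenol-red free, 10% FBS) exposed to compounds in qHTS concentration series for 72 h at 37 degrees C. Viability read by CellTiter-Glo luminescence; concentration-effect curves fitted after normalization and correction.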
Numbers stand for hits; . = inactive; ? = inconclusive; / = no result given; ! = not active in a repeat; [ ] = another dose, or the depositor's remark. Unless noted, calls follow the shape of the dose curve; as a rule, active = well fitted curve in the direction sought with a large enough effect; inconclusive = small, poorly fitted or top-dose-only effect, or another doubt; inactive = no such curve, though single readings can be large; an effect the other way counts as inactive or inconclusive.

SMILES | 12-LOX inh | PINK1 modulator | KB-3-1 cytotox | MCF10A rereplic | SW480 rereplic | KB-V1 cytotox
c1ccc(Nc2cc3c(cn2)CN(CC2CC2)CCN3)cc1 | . | / | / | / | / | /
CC1=NOC2(CCN(CCC(C)C)C2)C1 (configuration not stated) | . | / | / | / | / | /
O=c1[nH]sc2cc(F)ccc12 | 40µM | . | . | ? | ? | .
Cc1ncc2c(n1)C[C@@H]1CC[C@H]2N1C(=O)Nc1ccc2c(c1)OCCO2 | . | / | / | / | / | /
N#Cc1cccc(NC(=O)CSc2nc3c(cc2C#N)N2CCC3CC2)c1 | ? | . | ? | / | / | .
CC1CC(C)CC(C)C(O)C(C#N)=CC=CCC(C2CCCC2C(=O)O)OC(=O)CC(O)C(C)C1 (configuration not stated) | . | . | 1.2µM | 0.13µM | ? | 6.5µM
Nc1c(C(=O)OCc2ccccc2)c2nc3ccccc3nc2n1Cc1cccs1 | . | . | . | 6.5µM | 15µM | 5.2µM
N#Cc1ccc(/C=C/C(=O)O)cc1 | . | . | . | . | . | .
CCCCn1c(O)c(C(C)=NCc2ccc(F)cc2)c(=O)[nH]c1=O | . | . | . | . | . | .
CC(=O)O[C@@]12CO[C@@H]1C[C@@H](O)[C@@]1(C)C(=O)[C@H](O)C3=C(C)[C@@H](OC(=O)[C@H](O)[C@@H](NC(=O)c4ccccc4)c4ccccc4)C[C@@](O)([C@@H](OC(=O)c4ccccc4)C12)C3(C)C (some centres not stated) | . | . | 0.01µM | ? | 8.2µM | .
O=c1cc[se]c2ccccc12 | . | / | / | / | / | /
CN1C2CCC1/C(=C/c1ccccn1)C(=O)/C2=C\c1ccccn1 | . | . | 0.92µM | ? | ? | ?
COc1ccc(-c2noc(=O)n2Cc2cc(C)ccc2C)cc1 | . | . | ? | 16.4µM | ? | ?
CC12Cc3cnoc3C=C1CCC1C2CCC2(C)C1CCC2(C)O (configuration not stated) | ? | . | 6.51µM | ? | . | ?
Cc1nc(-c2ccco2)cc([C@H]2CN3CC[C@H]2C[C@@H]3CNCc2ccccc2)n1 | . | / | / | / | / | /
CC(=O)OCC(=O)C1CCC2C3CC=C4CC(O)CCC4(C)C3CCC12C (configuration not stated) | . | . | . | . | . | 14.6µM
Cc1cc(OCC(=O)N2CCN(Cc3nc(N)c4ccccc4n3)CC2)ccc1C(C)C | . | / | / | / | / | /
c1ccc2c(c1)cc1ccc3cccc4ccc2c1c34 | . | . | . | ? | 20.6µM | .
COc1ccc(-n2nc(C)c3c2NC(=O)CSC3c2cccc(O)c2)cc1 (configuration not stated) | . | / | / | / | / | /
CCCCn1c(O)c(C=NCCCn2ccnc2)c(=O)[nH]c1=O | . | . | . | . | . | .
CNCCCc1ccccc1 | . | . | 23µM | ? | . | .
COc1ccc2c(c1)c(C(=O)OCC(=O)N(C)C)c(C)n2C1CC1 | . | / | / | / | / | /
CCCCCC(=O)N[C@@H](c1ccccc1)[C@@H](O)C(=O)O[C@H]1C[C@@]2(O)[C@@H](OC(=O)c3ccccc3)C3[C@](C)(C(=O)[C@H](O)C(=C1C)C2(C)C)[C@@H](OC1OCC(O)C(O)C1O)C[C@H]1OC[C@@]31OC(C)=O (some centres not stated) | . | . | 0.21µM | ? | 3.7µM | .
COc1ccccc1C(=O)N1[C@H]2CC[C@@H]1c1cnc(-c3ccc(F)cc3)nc1C2 | . | / | / | / | / | /
CC(C)NCC(O)c1ccc([N+](=O)[O-])cc1 (configuration not stated) | . | / | / | / | / | /
SMILES | 12-LOX inh | PINK1 modulator | KB-3-1 cytotox | MCF10A rereplic | SW480 rereplic | KB-V1 cytotox
COc1cccc(Cn2c(-c3cccs3)noc2=O)c1 | . | ? | . | ? | . | ?
Cc1ccccc1C(Cn1ccnc1-c1cnc[nH]1)N(C)C (configuration not stated) | . | / | / | / | / | /
CC1(C)[C@@H](C=C(Cl)Cl)[C@@H]1C(=O)OCc1c(F)c(F)cc(F)c1F | / | / | / | . | . | /
CC(=O)O[C@@]12CO[C@@H]1C[C@H](OC1OCC(O)C(O)C1O)[C@@]1(C)C(=O)[C@H](O)C3=C(C)[C@@H](OC(=O)[C@H](O)[C@@H](NC(=O)c4ccccc4)c4ccccc4)C[C@@](O)([C@@H](OC(=O)c4ccccc4)C12)C3(C)C (some centres not stated) | . | . | 1µM | 0.58µM | 5.8µM | .
CN(C)C(=S)SC(=S)N(C)C | ? | / | / | . | 2.66µM | /
CC(C)n1c(=O)c(C=Nc2cccc([N+](=O)[O-])c2)c(O)n(CCc2ccccc2)c1=O | . | . | . | 23µM | . | .
COC1CN(c2cccc(F)c2)C12CCNCC2 (configuration not stated) | . | / | / | / | / | /
COc1cc2occc2c2oc(=O)ccc12 | ? | . | . | . | ? | .
